Values joined by “and” are separate entries in the source; they are usually repeats but may differ in a detail not shown here. Equal entries are not always repeated. Among all 5,500 compounds or so, about 2,000 (36%) were called active. Inconclusive results (about 18%) are left out. Cut-off read from the data, not from the text of the source: active = normalized growth mostly below about 0.91 (no sharp cut-off); inconclusive = no clear call, values can overlap the other calls; inactive = mostly above about 0.92. The list shows a part of the results.
Test: chemical genetic growth profiling, strain panel (AID 1159580);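 note: tested at 20 µM; growth read once vehicle control cultures reached saturation at 30 °C; 1 = growth at the plate median or of vehicle wells; lower values mean less growth of the strain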
Settings: S. cerevisiae deletion strains, growth OD

Measured: normalized growth

CC(CCC(=O)O)[C@H]1CCC2C3CC[C@@H]4CCCC[C@]4(C)C3CC[C@@]21C (stereo partly drawn)
inactive: locus YAL013W, strain DEP1, hits give low values 0.995 | locus YAL021C, strain ccr4, hits give low values 1.01 | locus YAL026C, strain drs2, hits give low values 1.01 | locus YAL030W, strain snc1, hits give low values 1.01 | locus YBL061C, strain skt5, hits give low values 1.02 | locus YBR009C, strain hhf1, hits give low values 1.01 | locus YBR021W, strain FUR4, hits give low values 0.987 | locus YBR023C, strain chs3, hits give low values 1.03 | locus YBR171W, strain sec66, hits give low values 1.02 | locus YBR229C, strain ROT2, hits give low values 0.991 | locus YBR231C, strain swc5, hits give low values 1.03 | locus YBR279W, strain paf1, hits give low values 1.01 | locus YCL011C, strain gbp2, hits give low values 1.02 | locus YCL016C, strain dcc1, hits give low values 1.04 | locus YCL029C, strain bik1, hits give low values 0.98 | locus YCL061C, strain MRC1, hits give low values 1.02 | locus YCL069W, strain vba3, hits give low values 1.01 | locus YCR088W, strain abp1, hits give low values 1.01 | locus YDL005C, strain med2, hits give low values 0.999 | locus YDL035C, strain GPR1, hits give low values 0.982 | locus YDL040C, strain nat1, hits give low values 1.01 | locus YDL074C, strain BRE1, hits give low values 0.973 | locus YDL101C, strain DUN1, hits give low values 1.01 | locus YDL185W, strain tfp1, hits give low values 0.977 | locus YDL192W, strain arf1, hits give low values 0.98 | locus YDR001C, strain nth1, hits give low values 1.01 | locus YDR069C, strain doa4, hits give low values 0.994 | locus YDR101C, strain arx1, hits give low values 0.983 | locus YDR137W, strain rgp1, hits give low values 1.05 | locus YDR150W, strain NUM1, hits give low values 0.995 | locus YDR159W, strain sac3, hits give low values 0.998 | locus YDR162C, strain NBP2, hits give low values 1.04 | locus YDR195W, strain ref2 0.981 | locus YDR297W, strain sur2, hits give low values 1.01 | locus YDR318W, strain mcm21, hits give low values 0.988 | locus YDR334W, strain swr1, hits give low values 1 | locus YDR335W, strain msn5, hits give low values 1 | locus YDR388W, hits give low values 0.987 | locus YDR392W, strain spt3, hits give low values 0.943 | locus YDR502C, strain sam2, hits give low values 0.979 | locus YEL003W, strain gim4, hits give low values 1.01 | locus YEL037C, strain rad23, hits give low values 0.993 | locus YEL061C, strain CIN8 (second series), hits give low values 1.01 | locus YEL061C, strain CIN8, hits give low values 0.995 | locus YER015W, strain faa2, hits give low values 1 | locus YER016W, strain bim1, hits give low values 1.01 | locus YER110C, hits give low values 0.986 | locus YER111C, strain swi4, hits give low values 1.02 | locus YER155C, strain BEM2 (second series), hits give low values 1.03 | locus YER155C, strain BEM2, hits give low values 0.989 | locus YER167W, strain BCK2, hits give low values 0.98 | locus YFR010W, strain ubp6, hits give low values 0.997 | locus YGL078C, strain dbp3, hits give low values 0.989 | locus YGL086W, strain mad1, hits give low values 0.985 | locus YGL167C, strain pmr1, hits give low values 1.01 | locus YGL173C, strain kem1, hits give low values 1.01 | locus YGL227W, strain vid30, hits give low values 1.02 | locus YGL240W, strain doc1, hits give low values 1.03 | locus YGL248W, strain PDE1, hits give low values 1 | locus YGL253W, strain hxk2, hits give low values 1 | locus YGR078C, strain PAC10, hits give low values 1.02 | locus YGR135W, strain pre9, hits give low values 1.02 | locus YGR252W, strain gcn5, hits give low values 1.08 | locus YHR013C, strain ard1, hits give low values 1.02 | locus YHR027C, strain rpn1, hits give low values 0.995 | locus YHR030C, strain SLT2, hits give low values 0.997 and 0.97 | locus YHR079C, strain IRE1 (second series), hits give low values 0.981 | locus YHR079C, strain IRE1, hits give low values 0.973 | locus YHR094C, strain hxt1, hits give low values 0.985 | locus YHR129C, strain ARP1, hits give low values 0.995 | locus YHR142W, strain chs7, hits give low values 1 | locus YHR200W, strain rpn10, hits give low values 0.995 | locus YIL066C, strain RNR3, hits give low values 0.992 | locus YIL073C, strain SPO22, hits give low values 1.02 | locus YIL125W, strain kgd1, hits give low values 0.988 | locus YIR030C, strain dcg1, hits give low values 0.985 | locus YJL092W, strain hpr5, hits give low values 1.01 | locus YJL095W, strain BCK1 (second series), hits give low values 1 | locus YJL095W, strain BCK1, hits give low values 1.02 and 0.968 | locus YJL115W, strain asf1, hits give low values 1.01 | locus YJL129C, strain trk1, hits give low values 1.03 | locus YJL134W, strain LCB3, hits give low values 0.996 | locus YJL154C, strain vps35, hits give low values 1.01 | locus YJL164C, strain tpk1, hits give low values 1.02 | locus YJL166W, strain qcr8, hits give low values 1.01 | locus YJL168C, strain set2, hits give low values 0.983 | locus YJL187C, strain SWE1 (second series), hits give low values 1.01 | locus YJL187C, strain SWE1, hits give low values 1.01

— PubChem BioAssay AID1159580 (chemical genetic matrix, 2015)
